ATXN viability: Viability Counterscreen for Primary qHTS for Inhibitors of ATXN expression; S2 cells (HEK-293 line with an ATXN2-luciferase reporter) viability, CellTiter-Fluor protease fluorescence, 24 h; Potency, µM (titrated, usually from 56.7 µM), hits mostly cytotoxic; hit rate 0.49% among 400,000; also: potency is read from the fitted curve at half-maximal effect; nearly all actives have a fitted effect of over 40% in size
HepG2 tox-1: qHTS for Inhibitors of TGF-b: Cytotox Counterscreen. AID 588856, 2011. Potency, µM (titrated, usually from 46.1 µM), for inactives: at the top dose activity change, negative = cytotoxicity, hits mostly cytotoxic. HepG2 CAGA-GFP viability, ATP luminescence, 18 h. hit rate 0.76% among 410,000; also: potency is read from the fitted curve at half-maximal effect
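HepG2 CAGA-GFP cells (1000/well, DMEM with 1% FBS) received compound, then TGF-beta at 500 pg/mL final, and were incubated 18 hours at 37 degrees C. Viability was read by CellTiter-Glo luminescence. Media-only wells were set as complete cell-killing and DMSO as no toxicity.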
Giardia kill: Small Molecules that selectively kill Giardia lamblia: qHTS; Giardia lamblia trophozoite viability; activity change, % at 7.66 µM, hits read low; hit rate 0.15% among 340,000; AID 540267, 2011; in the data active = activity change below about -80%; inconclusive = between about -30% and that limit;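 also: parasites exposed to compound for two days anaerobically before the ATP read; % is scaled to controls: 0 for no effect and ±100 for the full control effect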
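Anaerobic 48 hrs incubation at 37 deg C of 100 trophozoites/well with test compounds; ATPLite 1-Step luminescence, 15-30 min RT, reports cellular ATP as viability.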
uPA generation: qHTS for Inhibitors of Cell Surface uPA Generation; AID 540303, 2011; hit rate 0.31% among 330,000; Potency, µM (titrated, usually from 38.3 µM), for the others: at the top dose activity change, negative = inhibition, usual class: inhibitors; cell surface uPA generation assay, qHTS; active = well fitted inhibition curve with a large enough effect; inconclusive = small, poorly fitted or top-dose-only effect; inactive = no such curve, though single readings can be large or run the other way; tested in mouse RAW 264.7 cells; also: potency is read from the fitted curve at half-maximal effect; % is scaled to controls: 0 for no effect and ±100 for the full control effect; nearly all actives have a fitted effect of over 55% in size
ATXN2 expr inh: Primary qHTS for Inhibitors of ATXN expression; HEK-293 ATXN2-luciferase reporter, luminescence, 24 h; Potency, µM (titrated, usually from 57 µM), inactives show top-dose activity change, negative = inhibition, most hits filed as inhibitors; hit rate 0.72% among 360,000; AID 1745845, 2022; also: potency is read from the fitted curve at half-maximal effect; % is scaled to controls: 0 for no effect and ±100 for the full control effect; nearly all actives have a fitted effect of over 55% in size
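ATXN2-luciferase reporter cells (luciferase flanked by upstream and downstream ATXN2 gene portions) were treated 24 h at 37 °C with compounds at up to 57 uM. SteadyGlo luminescence gave expression; GF-AFC fluorescence gave viability.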
TGFb SMAD3 inh: qHTS for Inhibitors of TGF-b; HepG2 CAGA-GFP TGF-b/SMAD3 reporter, GFP fluorescence, 18 h; TGF-beta stimulated, 500 pg/mL final; Potency, µM (titrated, usually from 46.1 µM), inactives show at the highest dose activity, negative = inhibition, actives largely listed as inhibitors; hit rate 1.2% among 410,000; AID 588855, 2011; also: potency is read from the fitted curve at half-maximal effect; % is scaled to controls: 0 for no effect and ±100 for the full control effect; nearly all actives have a fitted effect of over 65% in size
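Inhibition was scored as loss of TGF-beta-induced (500 pg/mL final, 18 hours, 37 degrees C) GFP in HEPG2 cells carrying a CAGA-GFP reporter, in DMEM with 1% FBS. Well GFP was summed per cell; Activity was normalised to unstimulated and stimulated DMSO wells, then concentration-response fitting.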
TGFb confirm: qHTS for Inhibitors of TGF-b: Confirmation of Cherry Picks | shares compounds with TGFb SMAD3 inh | AID 720534, 2013 | Potency, µM (doses to about 46.1 µM), without a hit: at the top dose activity, negative = inhibition, actives largely listed as inhibitors | HepG2 CAGA-GFP TGF-b reporter, GFP fluorescence, 18 h; cells stimulated with TGF-beta, 500 pg/mL | hit rate 63% among 1,600; also: potency is read from the fitted curve at half-maximal effect; % is scaled to controls: 0 for no effect and ±100 for the full control effect; nearly all actives have a fitted effect of over 65% in size
HepG2 tox-2: qHTS for Inhibitors of TGF-b: Cytotox Counterscreen for Cherry Picks; shares compounds with TGFb SMAD3 inh; HepG2 CAGA-GFP viability, ATP luminescence, 18 h; cells stimulated with TGF-beta, 500 pg/mL; Potency, µM (titrated, usually from 46.1 µM), for inactives: at the top dose activity, negative = cytotoxicity, hits mostly inhibitors; hit rate 27% among 1,600; also: potency is read from the fitted curve at half-maximal effect; % is scaled to controls: 0 for no effect and ±100 for the full control effect; nearly all actives have a fitted effect of over 70% in size
CCL64 TGFb inh: qHTS for Inhibitors of TGF-b: CCL64 Cells Orthogonal Assay for Cherry Picks; shares compounds with TGFb SMAD3 inh; CCL64 CAGA-GFP reporter, TGF-b stimulated, GFP fluorescence, 18 h; Potency, µM (titrated, usually from 46.1 µM), for the others: at the highest dose activity, negative = inhibition, actives largely listed as inhibitors; hit rate 41% among 1,600; also: potency is read from the fitted curve at half-maximal effect; nearly all actives have a fitted effect of over 65% in size
TGFb COP inh: qHTS for Inhibitors of TGF-b: Hit Validation in HepG2 Cells using COP promoter; shares compounds with TGFb SMAD3 inh; HepG2 COP-GFP TGF-b reporter, GFP fluorescence, 18 h; cells stimulated by added recombinant TGF-beta; Potency, µM (highest dose often 46.1 µM), without a hit: at the top dose activity, negative = inhibition, most hits filed as inhibitors; hit rate 3% among 1,600; also: potency is read from the fitted curve at half-maximal effect; nearly all actives have a fitted effect of over 70% in size
* marks the source's active call; other numbers are inactive results; i = inactive; u = inconclusive; x = not tested or not shown. Shown are actives, neighbours in structure and some others; about 2.6% of the full set was active somewhere. Unless noted, calls follow the shape of the dose curve; as a rule, active = well fitted curve in the direction sought with a large enough effect; inconclusive = small, poorly fitted or top-dose-only effect, or another doubt; inactive = no such curve, though single readings can be large; an effect the other way counts as inactive or inconclusive.

SMILES	ATXN viability	HepG2 tox-1	Giardia kill	uPA generation	ATXN2 expr inh	TGFb SMAD3 inh	TGFb confirm	HepG2 tox-2	CCL64 TGFb inh	TGFb COP inh
Cc1cc2c(cc1C)N[C@]1(C[C@H]3CCCC(=O)N4CC[C@@H](C1)[C@@H]34)C(=NCc1ccccc1)N2	x	-15%	x	x	x	-21%	x	x	x	x
COc1ccc2nc(C)cc(N/N=C/c3ccccc3)c2c1	x	-100%	-21	-16%	u	u	x	x	x	x
CCOc1c(N2CCOCC2)cnn(C)c1=O	i	x	x	x	-1%	x	x	x	x	x
CCC1CN(CCNC(=O)c2ccc(C#CC(C)(C)O)cc2)Cc2cc(OC)ccc2O1 (stereo not drawn)	i	x	x	x	x	x	x	x	x	x
CC(=O)Nc1ncc(Cc2cc(Cl)ccc2Cl)s1	i	1%	21	u	x	u	u	2%	0%	17%
Cn1c(C(=O)N2CCCC(C(=O)NCCCSC3CCCCC3)C2)cc2sccc21 (stereo not drawn)	i	-16%	-4	-6%	-1%	13µM*	u	u	u	30%
COc1ccccc1NS(=O)(=O)c1cccc(NC(=O)Nc2ccccc2)c1	i	-25%	-1	4%	-29%	10µM*	u	u	u	57%
CC(Nc1ccccc1CO)C(=O)Nc1cccc(Cl)c1Cl (stereo not drawn)	i	-32%	-3	-8%	u	4µM*	5.2µM*	2.1µM*	-20%	-15%
CCOC(=O)C1CCCN(C(=O)c2cnn(-c3ncc4c(n3)-c3ccccc3CC4)c2C)C1 (stereo not drawn)	i	x	x	x	x	x	x	x	x	x
Cc1ccc(C)c2c(/C=C/c3ccc(N(C)C)cc3)ccnc12	x	-43%	x	x	x	17%	x	x	x	x
O=C1C=CC(=O)N1Cc1ccncc1	u	5%	6	0%	-9%	-1%	x	x	x	x
Cc1cccc(COCC(CC(C)C)N2CCN(C(=O)c3ccc(C(C)(C)C)cc3)CCC2=O)c1 (stereo not drawn)	u	-111%	8	-11%	u	8.9µM*	u	u	u	u
CC(C)c1ccc(Cn2cnc3c(cnn3C(C)(C)C)c2=O)cc1	x	-13%	x	x	x	-8%	x	x	x	x
CC(C)(C)C(=O)/C(=C/c1ccncc1)n1cncn1	x	14µM*	3	u	16µM*	4.5µM*	18µM*	13µM*	5.8µM*	u
Cc1ccccc1-n1c(Cn2c(=O)sc3ccccc32)nnc1SCC(=O)N1CCCC1	i	11%	-12	-10%	-12%	20%	x	x	x	x
